Screens (PubChem)
This is a sample that favours compounds with a hit; in the whole collection about 19% have one here.
DT40 TDP1 CPT: qHTS for Inhibitors of human tyrosyl-DNA phosphodiesterase 1 (TDP1): qHTS in cells in presence of CPT; chicken DT40 Tdp1-/-;hTDP1 cells + 20 nM CPT, ATP luminescence, 48 h; Potency, µM (top dose mostly 46.2 µM), inactives show at the highest dose activity change, negative = growth inhibition, most hits filed as inhibitors; 420,000 tested, 12% active; AID 686979, 2013; note: potency is the fitted concentration of half-maximal effect; % is set by controls: 0 for no effect and ±100 for the full control effect; nearly all actives have a fitted effect of over 55% in size
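Cell growth measured by CellTiter-Glo luminescence after a minimum 48 h, 37 C compound exposure with 20 nM CPT in Tdp1-knockout DT40 cells stably expressing hTDP1, seeded 400/well; qHTS titration format.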
BCR signal inh: qHTS Assay to Find Inhibitors of Chronic Active B-Cell Receptor Signaling. Potency, µM (titrated, usually from 46.1 µM), without a hit: at the top dose activity change, negative = inhibition, usual class: inhibitors. 340,000 tested, 0.05% active. ABC-DLBCL IkBa-CBG/CBR reporter, luminescence ratio, 4 h; active = well fitted inhibition curve with a large enough effect in the signal ratio, with a control signal flat, not every such curve was filed as active; inconclusive = small, poorly fitted or top-dose-only effect, or effect the other way, or a change in a side signal; the % refers to the signal ratio;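 note: potency is the fitted concentration of half-maximal effect; plate controls were basal doxycycline-induced cells for no effect and cells given 10 µM MG132 for full effect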
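Concentration-response series (up to 46 uM) were applied to TMD8 dual-reporter cells for 4 h at 37C with doxycycline. Green/red ratio, after filter-overlap correction, defined %Activity; red signal alone was normalised to basal cells and zero luminescence.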
TDP1 cell noCPT: qHTS for Inhibitors of human tyrosyl-DNA phosphodiesterase 1 (TDP1): qHTS in cells in absence of CPT | DT40 Tdp1-/- hTDP1 cells, no CPT, ATP luminescence, 48 h | Potency, µM (doses to about 46.2 µM), inactives show top-dose activity change, negative = growth inhibition, hits mostly inhibitors | 420,000 tested, 15% active | AID 686978, 2013; note: potency is the fitted concentration of half-maximal effect; % is set by controls: 0 for no effect and ±100 for the full control effect; nearly all actives have a fitted effect of over 55% in size
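No-CPT arm: Tdp1-/-;hTDP1 DT40 cells (400/well) plus compounds, incubated ≥48 hr at 37 °C. Readout CellTiter-Glo luminescence.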
SW480 rereplic: A quantitative high throughput screen for small molecules that induce DNA re-replication in SW480 colon adenocarcinoma cells; 340,000 tested, 1.8% active; SW480 DNA re-replication, Hoechst DNA content imaging, 48 h; Potency, µM (titrated, usually from 46.1 µM), without a hit: top-dose re-replication activation, hits mostly activators; AID 624297, 2012; note: potency is the fitted concentration of half-maximal effect; % of control where 0% means no effect; nearly all actives have a fitted effect of over 55% in size
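SW480 cells exposed to compounds for 48 hr at 37 C, 5% CO2, then Hoechst-stained 40 min. Nuclear DNA content imaged by fluorescence scanning (405 nm excitation, 500-530 nm emission); re-replication scored as increased high-intensity nuclei.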
MCF10A rerep: A quantitative high throughput screen for small molecules that induce DNA re-replication in MCF 10a normal breast cells | MCF 10A DNA re-replication, Hoechst nuclear intensity, 48 h | Potency, µM (highest dose often 46.1 µM), for the others: at the highest dose activity, positive = re-replication, usual class: activators | 350,000 tested, 2.9% active | AID 624296, 2012; note: potency is the fitted concentration of half-maximal effect; % of control where 0% means no effect; nearly all actives have a fitted effect of over 50% in size
IL1B secr inh: qHTS for Inhibitors of Inflammasome Signaling: IL-1-beta AlphaLISA Primary Screen. AID 743279, 2014. THP-1 LPS/ATP IL-1B secretion, AlphaLISA, 16 h; active compounds read low. 360,000 tested, 4.7% active. activity change, % at 57.5 µM; in the data active = activity change below about -50%; inconclusive = mostly about -30% to -49%; note: % is set by controls: 0 for no effect and ±100 for the full control effect
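THP-1 cells pretreated 1 hr with compounds (up to 57.5 uM final), then stimulated with LPS (250 ng/mL final) plus ATP (1.25 mM final); secreted IL-1B measured by AlphaLISA after 16 hr, decreased signal indicating inhibition.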
Starred values were filed as active, the others as inactive; i = inactive; ? = inconclusive; . = no result given; [ ] = another dose, or the depositor's remark. Unless noted, calls come from the whole dose curve; as a rule, active = well fitted curve in the direction sought with a large enough effect; inconclusive = small, poorly fitted or top-dose-only effect, or another doubt; inactive = no such curve, though single readings can be large; an effect the other way counts as inactive or inconclusive.

SMILES | DT40 TDP1 CPT | BCR signal inh | TDP1 cell noCPT | SW480 rereplic | MCF10A rerep | IL1B secr inh
N#Cc1ccc(CN2CC[C@@]3(CCCN(C(=O)c4cnccn4)C3)C2)cc1 | 1.4% | . | -4.9% | . | . | .
Cc1sc2ncnc(N3CCC(C(=O)NNC(=O)COc4ccc(Br)cc4)CC3)c2c1C | ? | ? | 23.1µM* | ? | ? | -0.6
Cc1cccc(CN2CCN(CC(=O)Nc3c(C)cccc3C)S2(=O)=O)c1 | ? | . | 16.4µM* | . | . | .
CCn1c(=O)n(CC)c2cc(NC(=O)C(C)c3ccccc3)c(Br)cc21 (centres undefined) | ? | 5.1% | ? | -1.1% | 2.4% | 12.9
O=C(NCc1ccccc1)c1ccc(-c2cn[nH]c2)c2ccoc12 | -49.4% | . | ? | . | . | -23.3
Cc1ccc(S(=O)(=O)N2CCOCC2)cc1C(=O)NCCN1C(=O)S/C(=C\c2ccccc2Cl)C1=O | ? | -15.9% | ? | 0.2% | 8.1% | ?
CCCNC(=O)Cn1cnc2sc(C(=O)N3CCN(Cc4ccc5c(c4)OCO5)CC3)c(C)c2c1=O | -26.7% | 1.2% | -20.5% | -4.5% | -3.2% | -5.7
CCCOc1ccc(CNC(=S)Nc2ccccc2)cc1Cl | ? | 0.3% | 16.4µM* | ? | ? | -78.9*
Cn1ncc(Cl)c1C(=O)N/N=C/c1cc2c(cc1[N+](=O)[O-])OCO2 | -12.7% | 6.2% | 16.7% | -1.9% | 23.1% | -1.3
CN1CCC(C2(O)c3ccccc3CCc3ccccc32)CC1 | 18.4µM* | -2.6% | ? | -2.5% | 1.4% | -3.4
C#CCOCCOCCOCCNc1nc(N2CCN(C(=O)CCCCCCCCCCNC(=O)[C@H](CCCCN)n3cc(CCO)nn3)CC2)nc(N2CCN(C(=O)CCCCCCCCCCNC(=O)[C@H](CCCN=C(N)N)n3cc(C[C@@H](C)CC)nn3)CC2)n1 | ? | ? | ? | -7.4% | 24.6% | -98.1*
Cc1ccc(Cn2c(C(=O)O)c(CNCc3ccccc3Cl)c3ccc(C)cc32)cc1 | 23.1µM* | . | ? | . | . | .
CCN(C(=O)COC(=O)c1cc(-c2ccccc2)nc2c1c(C)nn2-c1ccccc1)C1CCS(=O)(=O)C1 (centres undefined) | ? | -8.3% | ? | 5.0% | ? | 24.7
CC1=C(C(=O)N(C(C)C)C(C)C)CC(CC(=O)NCc2cccc3ccccc23)C(=O)N1Cc1ccccc1 (centres undefined) | ? | . | 14.6µM* | . | . | ?
Cc1cnc(CNc2cc(-c3ccc(N(C)C)cc3)ncn2)cn1 | -26.6% | . | -12.2% | . | . | .
Clc1ccc2c(c1)C(N1CCNCC1)Cc1ccccc1S2 (centres undefined) | ? | -13.8% | 23.1µM* | ? | ? | -100.1*
Cc1cc(C(=O)N2CCC2(C)C(=O)NS(=O)(=O)c2ccccc2Cl)nn1C (centres undefined) | -13.2% | . | -8.5% | . | . | -5.0
CC1CC(C)CN(CCOc2cccc(Cl)c2Cl)C1 (centres undefined) | ? | ? | ? | 2.1% | 12.2% | -68.4*
CCOC(=O)[C@]12CCC=C1N(Cc1ccc(Cl)cc1Cl)C(=O)[C@H](CC(=O)N1CCC(c3ccccc3)CC1)C2 | ? | . | 18.4µM* | . | . | -6.9
Cc1ccc(NC(=S)N(CCN(C)C)Cc2cc3cc(C)cc(C)c3[nH]c2=O)cc1 | ? | -9.7% | 4.61µM* | ? | 17.3% | -52.8*
O=C(CSc1ncnc2sc3c(c12)CCCC3)c1ccco1 | ? | -1.8% | ? | 14.2% | ? | -1.7
CCN(CC(=O)Nc1ccc(NC(C)=O)cc1)C(=O)CCCN1C(=O)c2ccccc2C1=O | -19.5% | ? | -6.5% | -4.5% | 2.8% | 13.3
CNC(=O)N1c2ccccc2CCc2ccccc21 | -23.5% | 3.3% | ? | -1.6% | -1.5% | 3.3
O=C(CC[C@H]1O[C@@H](n2ccc(=O)[nH]c2=O)[C@H](O)[C@@H]1O)NC1CCN(Cc2ccccc2)C1 (some centres undefined) | 19.0% | . | -1.4% | . | . | 0.5
